# Laboratory results published in PubChem BioAssay (NCATS).
# Records with an inconclusive call do not appear. Active and inactive are the calls of the source. The call rests on the fitted dose curve; in most records, active means well fitted inhibition curve with a large enough effect; inconclusive means small, poorly fitted or top-dose-only effect; inactive means flat fitted curve, though single readings scatter.
# Assay: High Content Imaging Cell-Based qHTS for Inhibitors of the mTORC1 Signaling Pathway in MEF (Tsc2-/-, p53-/-) Cells (AID 2666);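 further: percent of cells scored positive for phospho-rpS6 Ser235/236 immunostaining by imaging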
# Settings: series mostly up to 38.3 µM
# From the text: NIH Molecular Libraries Probe Production Centers Network [MLPCN]
# NIH Chemical Genomics Center [NCGC]
# Assay Submitter (PI): Blenis, John; Hoffman, Greg; Harvard University
# NCGC Assay Overview: Thee mammalian target of rapamycin (mTOR) is an intracellular serine/threonine kinase Aberrant regulation of mTOR signaling plays a causative role in a number of human diseases, including cancer, benign tumors such as lymphangioleiomyomatosis (LAM) and Tuberous Sclerosis Complex (TSC), and metabolic diseases such as diabetes and obesity. This project aims to identify inhibitors of ribosomal protein S6 (rpS6) phosphorylation. The phosphorylation of rpS6 is a key event downstream of mTOR activation. The assay uses a phospho-specific antibody of phospho-rpS6 to detect inhibitors of mTOR activation. Mutations in the Tsc1 and Tsc2 genes are the underlying genetic lesions responsible for TSC, causing constitutive activation of the mTORC1 pathway and leading to profound effects on cell metabolism. Aberrant metabolism in cancer has recently received significant attention as a target to develop therapeutic agents in the treatment of cancer1. As Tsc2-/- cells have lost the ability to respond to energy and growth factor deprivation, these cells are unable to properly down regulate cellular biosynthetic processes in response to metabolic stress, and are thus extremely sensitive to glucose deprivation-induced death.2 A central goal of this project is to explore the unique cell survival and metabolic properties of cells with Tsc1 or Tsc2 by screening for compounds that selectively target the Tsc2-/- MEFs by screening both Tsc2-/- and WT MEF cell lines. We hope to better understand these aspects of TSC physiology in order to exploit them for therapeutic benefit.
# NCGC IN Cell Assay Protocol:
# For quantitative high throughput analysis of mTORC1 signaling, we developed a cell-based assay for immuno-fluorescence based detection of rpS6 phosphorylation on the Acumen Explorer that will be used a platform for the primary small molecule screen. Mouse embryonic fibroblasts (MEFs) are cultured in 1536-well plates using DMEM + 10% FBS. Twenty-four hrs after plating, test compounds (solubilized in DMSO) are delivered and incubated with the cells for 24 hrs at 37 degree Celsius. Following the incubation, media with compound is aspirated and the cells are fixed in 4% paraformaldehyde (PFA) containing PBS + 0.2% TX-100. Next, PFA is aspirated, cells are washed two times with PBS plus 0.2% TX-100 and the cells are blocked for 1 hr at room temperature (blocking buffer: LiCOR Blocking Buffer plus 0.2% TX-100). This is followed by aspiration and staining with Alexa-488 conjugated-phospho-rpS6 Ser235/236 antibody for 2 hours at room temperature (Cell Signaling Technology # 4803, 1:50 dilution in blocking buffer). Cells are washed two times with PBS plus 0.2% TX-100, and stained with 10 uM propidium iodide (PI) for 20-25 minutes for cell number measurement (1:500 dilution of Hoescht staining is also added for IN Cell imaging). Active wells which are selected (based on Acumen results) are imaged on the IN Cell 1000 (GE Healthcare) using the D360/40X and HQ480/40X excitation filters for the Hoechst and Alexa-488 cytoplasmic stains, respectively. The fluorescence emission filters used were HQ460/40M and HQ535/50M for the Hoechst and Alexa-488 cytoplasmic stains, respectively. The normalized phospho-S6 staining is calculated as the ratio of […] for the single concentration rapamycin control ([…] nM) and DMSO columns. […] Inhibition of the pathway is defined based on the normalized phospho-S6 intensity in rapamycin treated cells. Each treatment is reported as the % positive cells in the well, where thresholds are defined by selecting wells with the highest and lowest signal and differentiating between the % non-active and % active populations. […]
row,SMILES,outcome
1,O=C(O)C1=CC(=C(c2ccc(O)c(C(=O)O)c2)c2ccc(O)c(C(=O)O)c2)C=CC1=O,inactive
2,CC(O)C(O)[C@H]1CNc2nc(N)[nH]c(=O)c2N1 (stereo not given in full),inactive
3,Nc1nc2c(nc(Br)n2C2OC3COP(=O)(O)O[C@@H]3C2O)c(=O)[nH]1 (stereo not given in full),inactive
4,CN1Cc2sccc2C(c2ccc(O)c(O)c2)C1 (stereo not given),inactive
5,OC[C@H]1NC[C@@H](O)[C@@H]1O,inactive
6,Fc1ccc(CN(C2=NCCN2)c2c(Cl)cccc2Cl)cc1,inactive
7,O=C(O)/C=C/c1cnc[nH]1,inactive
8,COc1ccccc1N1CCN(CCCNc2c(C)c(=O)n(C)c(=O)n2C)CC1,inactive
9,CCCc1c(-c2ccc(O)cc2)nn(-c2ccc(O)cc2)c1-c1ccc(O)cc1,inactive
10,CO/N=C(\C(=O)N[C@@H]1C(=O)N2C(C(=O)O)=C(CSc3nc(=O)c(O)nn3C)CSC12)c1csc(N)n1 (stereo not given in full),inactive
11,Nc1nc2ccc(Cl)cc2c2nc(-c3ccco3)nn12,inactive
12,CN(C)CCC(c1ccc(Br)cc1)c1ccccn1 (stereo not given),inactive
13,Cc1cc(Cn2cnc3c2C[C@@H](C(=O)O)N(C(=O)C(c2ccccc2)c2ccccc2)C3)ccc1N,inactive
14,NCC(O)(CS(=O)(=O)O)c1ccc(Cl)cc1 (stereo not given),inactive
15,COC(=O)C(C)(N)Cc1ccc(O)cc1 (stereo not given),inactive
16,N[C@@H](Cc1ccc(F)cc1)C(=O)O,inactive
17,[N-]=[N+]=Nc1ccc(C(=O)CSC[C@H](NC(=O)CC[C@H](N)C(=O)O)C(=O)NCC(=O)O)cc1,inactive
18,N#CC(C#N)=C(N)/C(C#N)=C/c1ccc(O)cc1,inactive
19,CC(C)Cn1c(=O)n(C)c(=O)c2[nH]cnc21,inactive
20,Cc1cccc(C2CN(C)CCc3c2cc(O)c(O)c3Cl)c1 (stereo not given),inactive

row,SMILES,outcome
1,CNc1ncnc2c1ncn2[C@H]1C[C@H](OP(=O)(O)O)[C@@H](COP(=O)(O)O)O1,inactive
2,CN1CCCC1CCOC(C)(c1ccccc1)c1ccc(Cl)cc1 (stereo not given),inactive
3,CC(N)(Cc1ccc(O)c(O)c1)C(=O)O (stereo not given),inactive
4,Cc1nc2c(OCc3ccccc3)cccn2c1CC#N,inactive
5,N[C@H]1CONC1=O,inactive
6,COc1cc(C(O)C(=O)O)ccc1O (stereo not given),inactive
7,Cn1cc(C(F)(F)F)nc1-c1ccc(OCC(O)CNCCOc2ccc(O)c(C(N)=O)c2)cc1 (stereo not given),inactive
8,COC1(C2=NCCN2)COc2ccccc2O1 (stereo not given),inactive
9,c1ccc2c(c1)CCC[C@H]2Nc1nc2ccccc2[nH]1,inactive
10,C=CCNc1ncnc2ccc(Br)cc12,inactive
11,c1ccc(C(NCc2cccnc2)(c2ccccc2)c2ccccc2)cc1,inactive
12,O=c1onc2cnc3ccccc3n12,inactive
13,COc1cc(CNC(=O)CCCCCCC(C)C)ccc1O,inactive
14,O=C(O)C1=CCCN(CCON=C(c2ccccc2)c2ccccc2)C1,inactive
15,CC1C(=O)N(C)C(=O)c2nc[nH]c21 (stereo not given),inactive
16,O=C1OC(=O)C2C3CCC(O3)C12 (stereo not given),inactive
17,CCCCCC(O)CCCC(=O)O (stereo not given),inactive
18,CCCc1c(OCCCOc2ccc(OCC(=O)O)cc2)ccc(C(C)=O)c1O,inactive
19,Cc1cc2c(cc1Cl)N(C(=O)Nc1ccnc3ccccc13)CC2,inactive
20,COC(=O)C1=C(C)NC(C)=C([N+](=O)[O-])C1c1ccccc1C(F)(F)F (stereo not given),inactive
